Experimental data from publication PMC5540273 (PLoS ONE, 2017).
Where “and” joins values, the source holds several entries; their conditions need not be identical. Equal entries are not always repeated. Where two headings read alike, the source gives them in different places.

Experiments:
GRK7 = details: concentration: 1 μM, replicates: in singlicate; n = 1
GSK3A = details: n = 1
GSK3B = details: n = 1
HASPIN = system: T1, HASPIN; details: concentration: 1 μM, replicates: in singlicate; n = 1
T1 construct: gene GSG2

HCK = details: concentration: 1 μM, replicates: in singlicate; n = 1
HIPK1 = details: concentration: 1 μM, replicates: in singlicate; n = 1
HIPK2 = details: concentration: 1 μM, replicates: in singlicate; n = 1
HIPK3 = details: n = 1
HIPK4 = details: n = 1
HPK1 = details: n = 1
HUNK = details: concentration: 1 μM, replicates: in singlicate; n = 1
ICK = details: n = 1
IGF1R = details: n = 1
IKK-alpha = system: T2, IKK-alpha; details: n = 1
T2 construct: gene CHUK

IKK-beta = system: T3, IKK-beta; details: n = 1
T3 construct: gene IKBKB

IKK-epsilon = system: T4, IKK-epsilon; details: n = 1
T4 construct: gene IKBKE

INSRR = details: n = 1
INSR = details: n = 1
IRAK1 = details: n = 1
IRAK3 = details: concentration: 1 μM, replicates: in singlicate; n = 1
[1] = concentration: 1 μM, replicates: in singlicate
[2] = concentration: 1 μM,replicates: in singlicate, 1 µM
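Further: KINOMEscan kinase panel screen.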

SMILES: Cc1ccc(NC(=O)Nc2cccc(Cl)c2)cc1-c1ccc(C(=O)Nc2ccncc2)cc1 [GSK1398468]
- %Inh (GRK7): 0%
- %Inh (GSK3A; [1]): 22%
- %Inh (GSK3B; [1]): 4%
- %Inh (HASPIN): 0%
- %Inh (HCK): 0%
- %Inh (HIPK1): 0%
- %Inh (HIPK2): 0%
- %Inh (HIPK3; [1]): 3%
- %Inh (HIPK4; [1]): 0%
- %Inh (HPK1; [1]): 40%
- %Inh (HUNK): 13%
- %Inh (ICK; [1]): 6%
- %Inh (IGF1R; [1]): 0%
- %Inh (IKK-alpha; [1]): 0%
- %Inh (IKK-beta; [1]): 9%
- %Inh (IKK-epsilon; [1]): 15%
- %Inh (INSRR; [1]): 0%
- %Inh (INSR; [1]): 0%
- %Inh (IRAK1; [1]): 27%
- %Inh (IRAK3): 100%

SMILES: Cn1ccc2ncnc(Oc3ccc(Nc4nc5ccccc5[nH]4)cc3)c21
- %Inh (GRK7): 0%
- %Inh (GSK3A; [1]): 12%
- %Inh (GSK3B; [1]): 0%
- %Inh (HASPIN): 50%
- %Inh (HCK): 8%
- %Inh (HIPK1): 17%
- %Inh (HIPK2): 0%
- %Inh (HIPK3; [1]): 0%
- %Inh (HIPK4; [1]): 9%
- %Inh (HPK1; [1]): 0%
- %Inh (HUNK): 0%
- %Inh (ICK; [1]): 0%
- %Inh (IGF1R; [1]): 0%
- %Inh (IKK-alpha; [1]): 0%
- %Inh (IKK-beta; [1]): 0%
- %Inh (IKK-epsilon; [1]): 0%
- %Inh (INSRR; [1]): 17%
- %Inh (INSR; [1]): 0%
- %Inh (IRAK1; [1]): 0%
- %Inh (IRAK3): 0%

SMILES: COc1ccccc1CNC(=O)c1cc(C(=O)c2ccccc2C)c[nH]1 [GSK364507]
- %Inh (GRK7): 0%
- %Inh (GSK3A; [1]): 15%
- %Inh (GSK3B; [1]): 0%
- %Inh (HASPIN): 0%
- %Inh (HCK): 0%
- %Inh (HIPK1): 0%
- %Inh (HIPK2): 0%
- %Inh (HIPK3; [1]): 10%
- %Inh (HIPK4; [1]): 0%
- %Inh (HPK1; [1]): 26%
- %Inh (HUNK): 16%
- %Inh (ICK; [1]): 11%
- %Inh (IGF1R; [1]): 7%
- %Inh (IKK-alpha; [1]): 9%
- %Inh (IKK-beta; [1]): 13%
- %Inh (IKK-epsilon; [1]): 20%
- %Inh (INSRR; [1]): 0%
- %Inh (INSR; [1]): 8%
- %Inh (IRAK1; [1]): 33%
- %Inh (IRAK3): 0%

SMILES: O=C(Nc1n[nH]c2nc(-c3nccs3)c(Br)cc12)C1CC1 [SB-742251]
- %Inh (GRK7): 0%
- %Inh (GSK3A; [1]): 89%
- %Inh (GSK3B; 1 µM): 39%
- %Inh (HASPIN): 11%
- %Inh (HCK): 0%
- %Inh (HIPK1): 0%
- %Inh (HIPK2): 0%
- %Inh (HIPK3; [1]): 0%
- %Inh (HIPK4; [1]): 0%
- %Inh (HPK1; [1]): 48%
- %Inh (HUNK): 0%
- %Inh (ICK; [1]): 61%
- %Inh (IGF1R; [1]): 0%
- %Inh (IKK-alpha; [1]): 54%
- %Inh (IKK-beta; [1]): 49%
- %Inh (IKK-epsilon; [1]): 1%
- %Inh (INSRR; [1]): 0%
- %Inh (INSR; [1]): 2%
- %Inh (IRAK1; [1]): 64%
- %Inh (IRAK3): 4%

SMILES: CSc1nn2c(=O)cc(N3CCOCC3)nc2n1Cc1cccc(C(F)(F)F)c1C [GSK2363608]
- %Inh (GRK7): 0%
- %Inh (GSK3A; [2]): 26% and 9%
- %Inh (GSK3B; [2]): 12% and 25%
- %Inh (HASPIN): 0%
- %Inh (HCK): 0%
- %Inh (HIPK1): 0%
- %Inh (HIPK2): 0%
- %Inh (HIPK3; [2]): 11% and 15%
- %Inh (HIPK4; [2]): 0% and 18%
- %Inh (HPK1; [2]): 24% and 36%
- %Inh (HUNK): 0%
- %Inh (ICK; [2]): 0% and 12%
- %Inh (IGF1R; [2]): 0% and 7%
- %Inh (IKK-alpha; [2]): 2% and 3%
- %Inh (IKK-beta; [2]): 26% and 22%
- %Inh (IKK-epsilon; [2]): 0% and 13%
- %Inh (INSRR; [2]): 0% and 8%
- %Inh (INSR; [2]): 6% and 0%
- %Inh (IRAK1; [2]): 5% and 21%
- %Inh (IRAK3): 0%

SMILES: O=C(Nc1ccc2c(c1)OCO2)NC1CCN(c2ccnc(Nc3ccc(F)cc3)n2)C1 (centres unmarked) [GSK1379724]
- %Inh (GRK7): 0%
- %Inh (GSK3A; [1]): 1%
- %Inh (GSK3B; [1]): 16%
- %Inh (HASPIN): 0%
- %Inh (HCK): 0%
- %Inh (HIPK1): 0%
- %Inh (HIPK2): 0%
- %Inh (HIPK3; [1]): 1%
- %Inh (HIPK4; [1]): 0%
- %Inh (HPK1; [1]): 45%
- %Inh (HUNK): 12%
- %Inh (ICK; [1]): 19%
- %Inh (IGF1R; [1]): 0%
- %Inh (IKK-alpha; [1]): 25%
- %Inh (IKK-beta; [1]): 16%
- %Inh (IKK-epsilon; [1]): 0%
- %Inh (INSRR; [1]): 0%
- %Inh (INSR; [1]): 0%
- %Inh (IRAK1; [1]): 36%
- %Inh (IRAK3): 0%

SMILES: Cc1cccc(-c2nc(Nc3ccc4[nH]ncc4c3)c3ccccc3n2)n1 [GW857175]
- %Inh (GRK7): 4%
- %Inh (GSK3A; [1]): 14%
- %Inh (GSK3B; [1]): 21%
- %Inh (HASPIN): 68%
- %Inh (HCK): 0%
- %Inh (HIPK1): 0%
- %Inh (HIPK2): 20%
- %Inh (HIPK3; [1]): 35%
- %Inh (HIPK4; [1]): 3%
- %Inh (HPK1; [1]): 54%
- %Inh (HUNK): 0%
- %Inh (ICK; [1]): 17%
- %Inh (IGF1R; [1]): 0%
- %Inh (IKK-alpha; [1]): 6%
- %Inh (IKK-beta; [1]): 17%
- %Inh (IKK-epsilon; [1]): 21%
- %Inh (INSRR; [1]): 0%
- %Inh (INSR; [1]): 9%
- %Inh (IRAK1; [1]): 9%
- %Inh (IRAK3): 3%

SMILES: COc1cccc(-c2cc(-c3c[nH]nc3-c3ccccn3)ccn2)c1 [GW680338]
- %Inh (GRK7): 0%
- %Inh (GSK3A; [1]): 3%
- %Inh (GSK3B; [1]): 8%
- %Inh (HASPIN): 23%
- %Inh (HCK): 0%
- %Inh (HIPK1): 11%
- %Inh (HIPK2): 10%
- %Inh (HIPK3; [1]): 22%
- %Inh (HIPK4; [1]): 21%
- %Inh (HPK1; [1]): 25%
- %Inh (HUNK): 71%
- %Inh (ICK; [1]): 0%
- %Inh (IGF1R; [1]): 6%
- %Inh (IKK-alpha; [1]): 2%
- %Inh (IKK-beta; [1]): 0%
- %Inh (IKK-epsilon; [1]): 0%
- %Inh (INSRR; [1]): 0%
- %Inh (INSR; [1]): 0%
- %Inh (IRAK1; [1]): 13%
- %Inh (IRAK3): 0%

SMILES: Cc1cc(N2Cc3ccccc3C2)nc(Nc2ccc(S(=O)(=O)N3CCOCC3)cc2)n1.Cl [GSK1669917]
- %Inh (GRK7): 0%
- %Inh (GSK3A; [1]): 0%
- %Inh (GSK3B; [1]): 0%
- %Inh (HASPIN): 0%
- %Inh (HCK): 0%
- %Inh (HIPK1): 0%
- %Inh (HIPK2): 0%
- %Inh (HIPK3; [1]): 0%
- %Inh (HIPK4; [1]): 0%
- %Inh (HPK1; [1]): 34%
- %Inh (HUNK): 0%
- %Inh (ICK; [1]): 99.9%
- %Inh (IGF1R; [1]): 2%
- %Inh (IKK-alpha; [1]): 0%
- %Inh (IKK-beta; [1]): 0%
- %Inh (IKK-epsilon; [1]): 29%
- %Inh (INSRR; [1]): 0%
- %Inh (INSR; [1]): 100%
- %Inh (IRAK1; [1]): 0%
- %Inh (IRAK3): 0%

SMILES: COc1ccc(Nc2nccc(NCCNC(=O)Nc3ccccc3F)n2)cc1 [GSK1379901]
- %Inh (GRK7): 0%
- %Inh (GSK3A; [1]): 30%
- %Inh (GSK3B; [1]): 13%
- %Inh (HASPIN): 0%
- %Inh (HCK): 0%
- %Inh (HIPK1): 0%
- %Inh (HIPK2): 0%
- %Inh (HIPK3; [1]): 7%
- %Inh (HIPK4; [1]): 0%
- %Inh (HPK1; [1]): 36%
- %Inh (HUNK): 9%
- %Inh (ICK; [1]): 0%
- %Inh (IGF1R; [1]): 10%
- %Inh (IKK-alpha; [1]): 0%
- %Inh (IKK-beta; [1]): 11%
- %Inh (IKK-epsilon; [1]): 12%
- %Inh (INSRR; [1]): 0%
- %Inh (INSR; [1]): 0%
- %Inh (IRAK1; [1]): 36%
- %Inh (IRAK3): 8%
